Bioassay records as filed in PubChem BioAssay.
Cruzain Triton = blocks cruzain activity in presence of Triton detergent | P25779 | purified cruzain, Z-FR-AMC fluorescence, 0.01% Triton | Potency, µM, most hits filed as inhibitors | actives 0.43% (n = 200,000); further: nearly all actives have a fitted effect of over 40% in size
Target sequence (P25779 123-467 limits assumed): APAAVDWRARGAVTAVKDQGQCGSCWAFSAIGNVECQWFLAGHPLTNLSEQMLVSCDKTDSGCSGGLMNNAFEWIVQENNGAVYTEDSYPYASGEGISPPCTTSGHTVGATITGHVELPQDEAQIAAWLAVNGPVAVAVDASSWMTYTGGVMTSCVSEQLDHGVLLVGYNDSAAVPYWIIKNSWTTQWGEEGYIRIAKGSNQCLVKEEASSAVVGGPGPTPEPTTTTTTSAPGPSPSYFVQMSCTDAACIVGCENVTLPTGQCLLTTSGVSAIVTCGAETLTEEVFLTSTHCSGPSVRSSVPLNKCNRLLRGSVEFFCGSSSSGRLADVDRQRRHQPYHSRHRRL
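15 min RT preincubation of 1.5 nM cruzain with compound, then 2 uM Z-FR-AMC added; kinetic AMC fluorescence, 60 s delta. Triton X-100 0.01%, pH 5.5.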
Cruzain noTriton = blocks cruzain activity in detergent-free assay; P25779; purified cruzain, Z-FR-AMC fluorescence, no detergent; Potency, µM, most hits filed as inhibitors; actives 2.3% (n = 200,000); AID 1476; further: nearly all actives have a fitted effect of over 40% in size
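Purified cruzain at 1.5 nM, pre-incubated 15 min with compound at room temperature in 100 mM sodium acetate pH 5.5, 5 mM DTT, 0.00005% Triton X-100. Reaction started with 2 uM Z-FR-AMC; AMC fluorescence increase over 60 s gives rate.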
A number is an active result. Sampled rows, rich in hits. Any-hit rate of the full collection: about 2.6%. The call rests on the fitted dose curve; in most records, active means well fitted curve in the direction sought with a large enough effect; inconclusive means small, poorly fitted or top-dose-only effect, or another doubt; inactive means no such curve, though single readings can be large; an effect the other way counts as inactive or inconclusive.

Screening COc1ccc(-c2noc(-c3ccc(NC4CCCCC4)c([N+](=O)[O-])c3)n2)cc1OC returned Cruzain Triton inactive and Cruzain noTriton inactive.
Screening COc1ccc(-c2nc3sc(CCNC(=O)c4ccco4)c(C)n3n2)cc1 returned Cruzain Triton inactive and Cruzain noTriton inactive.
`CC1=C(c2ccc(F)cc2)S(=O)(=O)N=C1N1CCC(C(=O)NCCc2ccco2)CC1` gave Cruzain Triton inactive and Cruzain noTriton inactive.
For COC(=O)c1cccc(NC(=O)c2cc3sccc3n2C)c1 the results were Cruzain Triton inactive and Cruzain noTriton 25µM.
For N#C/C(=C\c1cn(Cc2ccc(C#N)cc2)c2ccccc12)C(=O)NCc1cccs1 the results were Cruzain Triton inactive and Cruzain noTriton inconclusive.
For COC(=O)c1ccc(NC(=O)CNC(=O)C2CCCCC2)cc1 the results were Cruzain Triton inactive and Cruzain noTriton inactive.
Screening COc1ccc(/C=C2/N=C(SCC(=O)Nc3cc(C)on3)N(c3ccccc3)C2=O)cc1 returned Cruzain Triton inactive and Cruzain noTriton inactive.
`O=C(COc1ccc2ccccc2c1)NNC(=O)Cc1ccccc1` gave Cruzain Triton inactive and Cruzain noTriton inactive.
Screening ClCC[N+]12CC[N+](CCCl)(CC1)C2 (tested in a mixture with another compound) returned Cruzain Triton inactive and Cruzain noTriton inactive.
For CCOC(=O)c1c(NC(=O)C(=O)N/N=C/c2ccccc2O)sc2c1CCCCC2 the results were Cruzain Triton inactive and Cruzain noTriton 7.9µM.
CSc1nc(N)nc(SCC(=O)C23CC4CC(CC(C4)C2)C3)c1C#N was read as Cruzain Triton inactive and Cruzain noTriton inactive.
Screening COc1cccc(C(=O)Oc2cc3c4c(c2)C(C)=CC(C)(C)N4C(=O)C3=O)c1 returned Cruzain Triton inactive and Cruzain noTriton inactive.
Screening O=C1c2[nH]nc(-c3ccccc3)c2C(c2ccccc2)N1c1cccc(C(F)(F)F)c1 (stereo not given) returned Cruzain Triton inactive and Cruzain noTriton inconclusive.
Screening COc1ccc(NS(=O)(=O)c2ccc3nc(COc4ccc5ccccc5c4)[nH]c3c2)cc1 returned Cruzain Triton inactive and Cruzain noTriton inconclusive.
COc1cccc(C2=NS(=O)(=O)N(C)C(C(=O)Nc3ccccc3SC)=C2)c1 was read as Cruzain Triton inactive and Cruzain noTriton 13µM.
Screening CCCOC(=O)c1ccc(-c2ccc(C=O)o2)cc1 returned Cruzain Triton inactive and Cruzain noTriton inactive.
`Cc1cc(C)cc(-n2c(SCC(=O)Nc3ccc4c(c3)OCCO4)nc3c([nH]c4ccccc43)c2=O)c1` gave Cruzain Triton inactive and Cruzain noTriton inconclusive.
Screening N=C1S/C(=C\c2ccccc2)C(=O)N1c1ccc(F)cc1 returned Cruzain Triton inactive and Cruzain noTriton 25µM.
For CC(=O)OC1CC(OC(C)=O)[C@]2(C)C(CC(=O)[C@]3(C)C2CC[C@@]2(C)C(C(=O)O)OC(=O)C4OC423)C1(C)C (stereo not given in full) the results were Cruzain Triton inactive and Cruzain noTriton inactive.
For Cc1cc(C(=O)N/N=C/c2ccc(Cl)c([N+](=O)[O-])c2)c(C)n1-c1ccc(F)cc1 the results were Cruzain Triton inactive and Cruzain noTriton 7.94µM.
`O=C1CC(c2ccc(F)cc2)Cc2nc(N3CCc4ccccc43)ncc21` (stereo not given) gave Cruzain Triton inactive and Cruzain noTriton inconclusive.
Screening O=C(CCN1C(=O)/C(=C/C=C/c2ccccc2)SC1=S)Nc1nc2ccccc2s1 returned Cruzain Triton inactive and Cruzain noTriton 7.9µM.
`Brc1cccc(-c2nn(-c3ccccc3)c3c2cnc2cc4c(cc23)OCO4)c1` gave Cruzain Triton inactive and Cruzain noTriton inconclusive.
Cc1cccc(N2CCN(c3ncnc4onc(-c5ccc(F)cc5)c34)CC2C)c1 (stereo not given) was read as Cruzain Triton inactive and Cruzain noTriton inactive.
Screening COc1cc2cc(C(N)=O)c(N)nc2cc1OC returned Cruzain Triton 28µM and Cruzain noTriton 16µM.
Screening CC1CCN(C2=C(NS(=O)(=O)c3ccc(Cl)cc3)C(=O)c3ccccc3C2=O)CC1 returned Cruzain Triton inactive and Cruzain noTriton inactive.
Screening S=C(Nc1ccc(Oc2ccc(NC(=S)NC3CCCCC3)cc2)cc1)NC1CCCCC1 returned Cruzain Triton inactive and Cruzain noTriton 4µM.
For Cc1nc2cnc(Oc3ccccc3)nc2n(C2CC2)c1=O the results were Cruzain Triton inactive and Cruzain noTriton inactive.
For COc1cc(NC(=O)Cn2c(-c3ccccc3)cc(C(C)=O)c2C)cc(OC)c1 the results were Cruzain Triton inactive and Cruzain noTriton inactive.
For O=C(NCCC1=CCCCC1)c1ccc2c(c1)N(Cc1ccc(Cl)cc1)C(=O)c1ccccc1S2(=O)=O the results were Cruzain Triton inactive and Cruzain noTriton 32µM.
Screening O=C(NC1=NCCS1)c1csc2ccccc12 returned Cruzain Triton inactive and Cruzain noTriton 16µM.
Screening COc1cc(NC(=O)CN2CCN(c3ccccc3F)CC2)c(C)cc1[N+](=O)[O-] returned Cruzain Triton inactive and Cruzain noTriton 25µM.
